# High-throughput results deposited in PubChem by several laboratories.
# Autofluor counter: flagged as autofluorescent in microsphere protease counterscreen. compound autofluorescence counterscreen, microsphere flow cytometry; active compounds read high. fluorescence intensity (test concentration not listed). 360,000 tested, 3.1% active; in the data active = fluorescence intensity above about 16000; inconclusive = no clear call, values can overlap the other calls
# BoNT-A LC inh2: inhibitors of Botulinum neurotoxin A light chain protease | multiplex microsphere protease substrate cleavage, flow cytometry | inhibition, % at 10 µM | 360,000 tested, 0.17% active | AID 588499; note: plate controls were buffer without enzyme for full effect and enzyme alone for no effect
# CCHFV vOTU inh: CCHFV vOTU protease inhibition; Pep-AMC fluorescence; inhibition, % at 11.5 µM; 370,000 tested, 0.55% active; in the data active = inhibition above about 30%; note: 0% = vehicle wells with enzyme and 100% = no enzyme wells
# BoNT-F LC inh: BoNT F light chain protease inhibition | inhibition, % at 10 µM | Multiplex microsphere protease cleavage assay, flow cytometry | 360,000 tested, 0.22% active; in the data active = inhibition above about 35%, passing the limit was not always enough; inconclusive = no clear call, values can overlap the other calls; note: plate controls were buffer without enzyme for full effect and enzyme alone for no effect
# SARS 3CLpro inh: SARS-CoV 3CLpro protease inhibition; P0C6X7; recombinant SARS-CoV 3CLpro, quenched FRET peptide cleavage; inhibition, % at 6 µM; 290,000 tested, 0.14% active; AID 1706; in the data active = inhibition above about 12%
# Anthrax LF prot: inhibitors of Bacillus anthracis lethal factor protease; AID 588501; inhibition, % at 10 µM; P15917; multiplex microsphere protease cleavage assay, LF; 360,000 tested, 0.12% active; note: plate controls were buffer without enzyme for full effect and enzyme alone for no effect
# Target sequence (P15917 whole entry, looked up): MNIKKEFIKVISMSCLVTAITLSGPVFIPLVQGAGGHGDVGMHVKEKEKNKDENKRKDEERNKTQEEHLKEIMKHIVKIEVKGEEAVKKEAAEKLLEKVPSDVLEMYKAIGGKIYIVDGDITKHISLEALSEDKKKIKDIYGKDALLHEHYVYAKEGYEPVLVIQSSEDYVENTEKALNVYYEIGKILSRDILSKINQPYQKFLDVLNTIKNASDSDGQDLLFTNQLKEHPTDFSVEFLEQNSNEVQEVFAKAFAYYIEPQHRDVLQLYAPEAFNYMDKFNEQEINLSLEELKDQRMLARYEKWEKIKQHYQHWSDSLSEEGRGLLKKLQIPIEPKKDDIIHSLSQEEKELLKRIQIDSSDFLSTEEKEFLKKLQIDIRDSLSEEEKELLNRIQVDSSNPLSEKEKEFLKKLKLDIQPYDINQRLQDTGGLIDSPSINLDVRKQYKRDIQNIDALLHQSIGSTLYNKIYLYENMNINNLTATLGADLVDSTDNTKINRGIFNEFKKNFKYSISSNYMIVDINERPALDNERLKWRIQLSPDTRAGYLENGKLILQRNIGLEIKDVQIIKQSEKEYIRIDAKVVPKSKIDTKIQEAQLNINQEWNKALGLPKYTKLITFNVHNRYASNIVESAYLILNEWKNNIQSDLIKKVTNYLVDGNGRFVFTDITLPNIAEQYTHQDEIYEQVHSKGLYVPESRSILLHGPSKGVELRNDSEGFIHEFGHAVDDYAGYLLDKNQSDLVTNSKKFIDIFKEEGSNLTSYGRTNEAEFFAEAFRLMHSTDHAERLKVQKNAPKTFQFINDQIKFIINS
# Numbers without * were called inactive; ? = inconclusive; . = no result shown. Sampled rows, rich in hits. Any-hit rate of the full collection: about 3.9%. Cut-off read from the data, not from the text of the source, unless noted: active = inhibition above about 30%; inconclusive = no clear call, values can overlap the other calls; inactive = below that.
SMILES,Autofluor counter,BoNT-A LC inh2,CCHFV vOTU inh,BoNT-F LC inh,SARS 3CLpro inh,Anthrax LF prot
Cc1sc2nc(C3CC3)nc(SCC(=O)N3CCc4ccccc4C3)c2c1C,23515*,?,4.5,-2.1,3.9,0.8
O=C(CSc1cccc(C(F)(F)F)c1)NC(=O)c1ccccc1,1890,0.2,12.0,-2.8,-0.7,-0.3
CC(C)(C)c1ccc(C(=O)NC(Cc2ccccc2)C(=O)O)cc1 (stereo unspecified),22268*,-1.2,-3.5,-1.5,1.1,-1.9
CCCCCC[C@@H](CN(CCCC)S(C)(=O)=O)c1ccccc1,.,.,23.9,.,.,.
COc1ccc(C(=O)N2CCCC(c3nc(-c4cccs4)no3)C2)cc1OC (stereo unspecified),25010*,-4.5,-10.6,-7.3,5.3,-1.3
CCn1nnnc1-c1ccc(OC)c(S(=O)(=O)NCCc2ccccc2)c1,19509*,?,0.7,-2.1,-0.8,-10.0
CCN(CC)S(=O)(=O)c1ccc(C(=O)NC2=NCCS2)cc1,4122,0.2,-1.3,-3.5,-5.1,-5.2
C[C@H](O)[C@@H]1C(=O)N2CCc3c([nH]c4c(-c5ccccc5)cccc34)[C@@H]2C[C@@H]1N(C)C(=O)c1ccccc1F,.,.,18.2,.,.,.
COc1ccc(C(=O)NCCN2CCOCC2)c(OC)c1,5080,0.7,9.2,-9.5,2.0,2.0
Cc1ccc(C)c2[nH]c(=O)c(C(c3nnnn3Cc3ccccc3)N3CCc4ccccc4C3)cc12 (stereo unspecified),22367*,?,8.9,1.4,-3.6,3.6
Cc1nnc(NC(=O)C2CCCCC2)s1,22880*,?,-10.4,-3.8,3.7,-3.2
COc1cccc(Cn2cc(COC(=O)NCCc3c[nH]c4ccccc34)nn2)c1,.,.,1.2,.,.,.
CCCCCCCCN1C(=O)[C@@H](CC(=O)N2CCN(C(=O)OCC)CC2)C[C@@]2(C(=O)OC)C1=C[C@H](C(C)(C)C)O[C@@H]2C,.,.,8.1,.,.,.
O=C(NCCc1ccccc1F)c1ccc2c(c1)ncn2C1CCCCC1,.,.,4.3,.,.,.
CCOc1cccc(NC(=O)C(Cc2cccs2)c2nn[nH]n2)c1 (stereo unspecified),20016*,6.0,2.1,8.4,-0.4,2.0
COc1ccc(OCC(=O)c2c[nH]c3ccccc23)cc1,4821,-1.7,1.5,-11.6,1.7,2.9
CCOC(=O)CSCC(=O)Nc1cc(C)ccc1C,26149*,-8.6,.,-9.6,2.3,-2.5
Cc1ccc(SCc2cc(=O)[nH]c(/N=C(\N)Nc3ccc(C)c(C)c3)n2)cc1,25207*,-3.3,.,-8.3,-5.1,-1.1
COC(=O)C1CN(Cc2ccccc2)CCS(=O)(=O)N1Cc1ccc(C)cc1 (stereo unspecified),.,.,6.8,.,.,.
COc1ccc(CCNC(=O)Nc2ccc3c(c2)[C@@]2(CC(=O)N(CC(C)C)C2c2ccccc2)C(=O)N3C)cc1OC (stereo partly specified),.,.,3.3,.,.,.
CC(=O)Nc1ccc(S(=O)(=O)N2CCCN(S(=O)(=O)c3ccc(C)cc3)CC2)cc1,27039*,-9.8,1.6,-14.8,1.1,-2.5
CCOC(=O)Cn1cc(CN2CCS(=O)(=O)N(Cc3ccc(F)cc3)C(C(=O)OC)C2)nn1 (stereo unspecified),.,.,0.8,.,.,.
COc1ccccc1-n1cc(C(=O)NCC(=O)N2CCN(c3ccccc3)CC2)c2ccccc2c1=O,24097*,-3.1,6.1,-4.5,1.6,0.7
Cn1c(=O)cc(OCCCC(=O)NCc2ccco2)c2ccccc21,17294*,-1.8,0.5,-3.0,-5.5,-2.5
Cc1c(NC(=O)C2CCCN(S(=O)(=O)c3ccccc3[N+](=O)[O-])C2)c(=O)n(-c2ccccc2)n1C (stereo unspecified),.,.,-0.7,.,.,.
SMILES,Autofluor counter,BoNT-A LC inh2,CCHFV vOTU inh,BoNT-F LC inh,SARS 3CLpro inh,Anthrax LF prot
C[C@H]1C2CC(OC(=O)NCc3ccc(Cl)cc3)C(C2)[C@H]2CCCCN21 (stereo partly specified),.,.,-9.7,.,.,.
CN(c1ccc([N+](=O)[O-])cc1C(=O)Nc1ccccc1)C1CCCCC1,21198*,3.2,.,4.0,3.8,-4.2
O=C(CSc1nnc(-c2cnccn2)n1-c1ccccc1)Nc1ccc2cn[nH]c2c1,.,.,-0.1,.,.,.
COc1ccc(N(C(=O)c2ccn[nH]2)C(C(=O)NC2CCCC2)c2ccc(F)cc2)cc1 (stereo unspecified),4014,1.4,-6.3,-13.2,-0.6,0.4
Cc1ccc(Cn2cc(CN(C)S(=O)(=O)c3ccccc3Br)nn2)cc1,.,.,-4.1,.,.,.
CC1(C)Cc2nc3sc4c(=O)n(CC(=O)NCc5ccco5)cnc4c3cc2CO1,19965*,?,-3.5,11.6,-5.8,-3.5
COC(=O)c1cc2c(c3c4cc(OC)ccc4n(S(=O)(=O)c4ccc(OC)cc4)c13)C(=O)N(Cc1ccccc1)C2,.,.,-5.7,.,.,.
